# Where “and” joins values, the source holds several entries; their conditions need not be identical. Equal entries are not always repeated. Inconclusive results are not listed. Some structures have more than one record in an assay (separate samples or runs), and their calls can disagree. Calls of active or inactive are those of the source. How the source made its calls, unless noted: active means hit-call score of the fitted dose curve at least 0.9, where 1 is the maximum; inactive means score below 0.9.
# What was measured:
# [1] = ATG_PBREM_CIS: Attagene CIS-FACTORIAL HepG2 Assay for human Phenobarbital-responsive Enhancer Module (PBREM) (AID 2282955); conditions: HepG2 PBREM cis-reporter, Attagene multiplexed transcription; actives raise or lower the signal
# Procedure, shortened: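 HepG2, transient MRTU transfection, 24 h dosing; RNA → oligo(dT) RT → PCR → 6-FAM extension → HpaI → CE. Bidirectional fit vs DMSO.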
# [2] = ATG_PXRE_CIS: Attagene CIS-FACTORIAL HepG2 Assay for human Pregnane X Receptor Element (PXRE) (AID 2282957); conditions: HepG2 Attagene CIS-FACTORIAL PXRE reporter, mRNA; actives raise or lower the signal
# Procedure, shortened: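 Reporter transcripts under endogenous PXR-responsive cis-regulation quantified from total RNA of transfected HepG2 cells 24 h post-dosing, via RT-PCR with fluorescent primer extension and capillary electrophoresis. Gain or loss of signal fitted against DMSO baseline.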
# [3] = ATG_PPRE_CIS: Attagene CIS-FACTORIAL HepG2 Assay for human Peroxisome Proliferator-activated Response Element (PPRE) (AID 2282958); conditions: HepG2 PPRE cis-element reporter, Attagene transcription factor profiling; actives raise or lower the signal
# Procedure, shortened: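 Transcript-level reporter induction in transfected HepG2 cells after 24 h chemical exposure, quantified by fluorescence from RT-PCR products separated by capillary electrophoresis.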
# [4] = ATG_Sox_CIS: Attagene CIS-FACTORIAL HepG2 Assay for human SRY-box transcription factor (SOX) (AID 2282960); conditions: HepG2 Attagene cis-factorial SOX reporter, mRNA; actives raise or lower the signal
# Procedure, shortened: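 Cells were transfected with reporter constructs under cis-regulatory promoters, then exposed to chemicals for 24 h. Reporter transcripts were quantified by fluorescence after RT-PCR and capillary electrophoresis; activity was fitted in both directions against DMSO.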
# [5] = target: Transcription factor Sp1 (Homo sapiens) (UniProt P08047); experiment: ATG_Sp1_CIS: Attagene CIS-FACTORIAL HepG2 Assay for human Specificity Protein 1 (Sp1) (AID 2282961); conditions: HepG2 Sp1 cis-reporter transcription, actives raise or lower the signal
# Procedure, shortened: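 Measures mRNA induction of an Sp1-linked reporter in HepG2 cells 24 h post-dosing. Multiplexed reporters read by RT-PCR and capillary electrophoresis; DMSO serves as negative control and baseline.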
# [6] = ATG_SREBP_CIS: Attagene CIS-FACTORIAL HepG2 Assay for human Sterol Regulatory Element Binding (SREBP) (AID 2282962); conditions: HepG2 Attagene cis-factorial SREBP reporter, mRNA; actives raise or lower the signal
# Procedure, shortened: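 Endogenous SREBP activity read as cis-element-driven reporter transcript in transiently transfected HepG2, 24 h post-dosing; quantified via RT-PCR plus capillary electrophoresis of fluorescent fragments. Gain or loss of signal fitted relative to DMSO baseline.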
# [7] = target: Signal transducer and activator of transcription 3 (Homo sapiens) (UniProt P40763); experiment: ATG_STAT3_CIS: Attagene CIS-FACTORIAL HepG2 Assay for human Signal Transducer and Activator of Transcription 3 (STAT3) (AID 2282963); conditions: HepG2, Attagene cis-factorial STAT3 reporter transcription; actives raise or lower the signal
# Procedure, shortened: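 Fluorescence intensity of 6-FAM-labelled reporter fragments, separated by capillary electrophoresis after RT-PCR, gave the signal. Cells were HepG2 transfected with cis-element reporter units and treated 24 h; fitting was bidirectional relative to DMSO.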
# [8] = ATG_TA_CIS: Attagene CIS-FACTORIAL HepG2 Assay for human TA Basal Promoter (AID 2282964); conditions: HepG2 Attagene CIS-factorial TA basal promoter reporter; actives raise or lower the signal
# Procedure, shortened: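 Fluorescence from labelled RT-PCR reporter fragments, separated by capillary electrophoresis, gives the signal. Cells: HepG2 transiently carrying multiple reporter units, 24 h chemical dosing. Gain or loss relative to DMSO.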
# [9] = ATG_TCF_b_cat_CIS: Attagene CIS-FACTORIAL HepG2 Assay for human T-Cell-Factor with beta-catenin (TCF/b-cat) (AID 2282965); conditions: HepG2 TCF/beta-catenin cis-reporter transcription, actives raise or lower the signal
# Procedure, shortened: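 HepG2 cells transiently transfected with cis-promoter-driven multiplexed reporter units; reporter mRNA measured 24 h after dosing by RT-PCR, FAM labelling, HpaI digestion and capillary electrophoresis. Bidirectional fitting relative to DMSO baseline.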
# [10] = ATG_TAL_CIS: Attagene CIS-FACTORIAL HepG2 Assay for human TAL Basal Promoter (AID 2282966); conditions: HepG2 Attagene cis-factorial TAL promoter reporter; actives raise or lower the signal;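 further: background control endpoint measuring basal TAL promoter reporter mRNA not a specific factor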
# Procedure, shortened: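 Background-control endpoint: basal TAL promoter reporter transcripts in transiently transfected HepG2, measured 24 h after dosing. Read-out by RT-PCR with fluorescent primer extension and capillary electrophoresis; gain or loss of signal fitted relative to DMSO.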
# [11] = ATG_TGFb_CIS: Attagene CIS-FACTORIAL HepG2 Assay for human Transforming Growth Factor (TGF) (AID 2282967); conditions: HepG2 Attagene CIS TGFb reporter, mRNA transcription; actives raise or lower the signal
# Procedure, shortened: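 Bidirectional fitting relative to DMSO gave the endpoint. Underlying data: reporter mRNA from HepG2 cells carrying transiently transfected cis-regulated reporter constructs, harvested 24 h after dosing and analyzed by RT-PCR and capillary electrophoresis.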
# [12] = target: Nuclear receptor subfamily 1 group I member 3 (Homo sapiens) (UniProt Q14994); experiment: ATG_CAR_TRANS: Attagene TRANS-FACTORIAL HepG2 Assay for human Constitutive Androstane Receptor (CAR) (AID 2282969; active means hit-call score of the fitted dose curve at least 0.9, where 1 is the maximum;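 further: activators raise reporter mRNA above DMSO so AC50 marks induction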); conditions: HepG2 Attagene TRANS-FACTORIAL CAR reporter
# Procedure, shortened: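 Transiently transfected HepG2, multiplex TRANS reporters (CAR-Gal4 chimera driving GAL4-UAS reporter). 24 h dosing. Readout: reporter transcript by RT-PCR + capillary electrophoresis, fluorescence intensity; positive direction vs DMSO.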
# [13] = target: Steroid hormone receptor ERR1 (Homo sapiens) (UniProt P11474); experiment: ATG_ERRa_TRANS: Attagene TRANS-FACTORIAL HepG2 Assay for human Estrogen-Related Receptor alpha (ERRa) (AID 2282971; active means hit-call score of the fitted dose curve at least 0.9, where 1 is the maximum); conditions: HepG2 Attagene TRANS reporter, ERRa transactivation
# Procedure, shortened: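 Reporter transcripts from ERRa-Gal4 chimera activity measured in transiently transfected human HepG2 cells 24 hours after dosing, using RT-PCR with 6-FAM primer extension, HpaI digestion and capillary electrophoresis; DMSO is baseline.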
# [14] = target: X-box-binding protein 1 (Homo sapiens) (UniProt P17861); experiment: ATG_Xbp1_CIS: Attagene CIS-FACTORIAL HepG2 Assay for human X-box Binding Protein 1 (XBP1) (AID 2282972); conditions: HepG2 XBP1 cis-element reporter, Attagene multiplex; actives raise or lower the signal
# Procedure, shortened: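 Reporter transcripts were quantified by RT-PCR with fluorescent primer extension and capillary electrophoresis after 24 h chemical exposure. Cells: transiently transfected HepG2 carrying cis-regulated reporter constructs; data fitted bidirectionally relative to DMSO.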
# [15] = ATG_M_19_TRANS: Attagene TRANS-FACTORIAL HepG2 Assay for M19 Transcription Factor (Internal Marker) (AID 2282974; active means hit-call score of the fitted dose curve at least 0.9, where 1 is the maximum); conditions: HepG2 Attagene TRANS-FACTORIAL M19 internal marker reporter
# Procedure, shortened: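 After transfection of HepG2 with GAL4-UAS-driven reporter constructs, cells are dosed for 24 h. Total RNA is reverse-transcribed, reporter sequences PCR-amplified and labelled, then HpaI-digested and sized by capillary electrophoresis.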
# [16] = ATG_GAL4_TRANS: Attagene TRANS-FACTORIAL HepG2 Assay for GAL4 (Internal Marker) (AID 2282976; active means hit-call score of the fitted dose curve at least 0.9, where 1 is the maximum); conditions: HepG2 Attagene TRANS GAL4 internal marker reporter
# Procedure, shortened: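 In transfected human HepG2 liver cells dosed 24 h, GAL4 reporter mRNA serves as a baseline marker. Detection by RT-PCR with fluorescent capillary electrophoresis, activity fitted upward relative to DMSO.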
# [17] = ATG_RORE_CIS: Attagene CIS-FACTORIAL HepG2 Assay for human RAR-related Orphan Receptor Element (RORE) (AID 2282959); conditions: HepG2 Attagene cis-factorial RORE reporter, mRNA; actives raise or lower the signal
# Procedure, shortened: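 Multiplexed reporter assay measuring mRNA induction from a cis promoter element in transiently transfected HepG2 cells after 24 h treatment. Detection via RT-PCR and capillary electrophoresis fluorescence; DMSO serves as baseline.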
# [18] = ATG_VDRE_CIS: Attagene CIS-FACTORIAL HepG2 Assay for human Vitamin D Receptor Element (VDRE) (AID 2282968); conditions: HepG2 VDRE cis-reporter transcription, actives raise or lower the signal
# Procedure, shortened: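 Compounds were applied for 24 h to HepG2 cells transfected with promoter-regulated reporter units. Total RNA was reverse-transcribed, and reporter amplicons were fluorescently labelled and sized by capillary electrophoresis.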
# [19] = target: Estrogen receptor (Homo sapiens) (UniProt P03372); experiment: ATG_ERa_TRANS: Attagene TRANS-FACTORIAL HepG2 Assay for human Estrogen Receptor alpha (ERa) (AID 2282970; active means hit-call score of the fitted dose curve at least 0.9, where 1 is the maximum); conditions: HepG2 Attagene TRANS ERa GAL4 reporter, mRNA
# Procedure, shortened: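 Reporter transcripts were measured 24 h after dosing by RT-PCR with fluorescent primer extension and capillary electrophoresis. The system is transiently transfected HepG2 expressing exogenous NR-Gal4 chimeras driving GAL4-UAS reporters; DMSO is the baseline.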
# [20] = target: Paired box protein Pax-6 (Homo sapiens) (UniProt P26367); experiment: ATG_Pax6_CIS: Attagene CIS-FACTORIAL HepG2 Assay for human Paired Box 6 (PAX6) (AID 2282956); conditions: HepG2 CIS-FACTORIAL PAX6 reporter transcription, RNA readout; actives raise or lower the signal
# Procedure, shortened: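 Read-out is reporter transcript level, measured by RT-PCR with fluorescent primer extension and capillary electrophoresis after 24 h dosing of transfected HepG2 cells. Activity in either direction fitted relative to DMSO control.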
# Transcription factor Sp1 (Homo sapiens), sequence (P08047 whole entry, looked up): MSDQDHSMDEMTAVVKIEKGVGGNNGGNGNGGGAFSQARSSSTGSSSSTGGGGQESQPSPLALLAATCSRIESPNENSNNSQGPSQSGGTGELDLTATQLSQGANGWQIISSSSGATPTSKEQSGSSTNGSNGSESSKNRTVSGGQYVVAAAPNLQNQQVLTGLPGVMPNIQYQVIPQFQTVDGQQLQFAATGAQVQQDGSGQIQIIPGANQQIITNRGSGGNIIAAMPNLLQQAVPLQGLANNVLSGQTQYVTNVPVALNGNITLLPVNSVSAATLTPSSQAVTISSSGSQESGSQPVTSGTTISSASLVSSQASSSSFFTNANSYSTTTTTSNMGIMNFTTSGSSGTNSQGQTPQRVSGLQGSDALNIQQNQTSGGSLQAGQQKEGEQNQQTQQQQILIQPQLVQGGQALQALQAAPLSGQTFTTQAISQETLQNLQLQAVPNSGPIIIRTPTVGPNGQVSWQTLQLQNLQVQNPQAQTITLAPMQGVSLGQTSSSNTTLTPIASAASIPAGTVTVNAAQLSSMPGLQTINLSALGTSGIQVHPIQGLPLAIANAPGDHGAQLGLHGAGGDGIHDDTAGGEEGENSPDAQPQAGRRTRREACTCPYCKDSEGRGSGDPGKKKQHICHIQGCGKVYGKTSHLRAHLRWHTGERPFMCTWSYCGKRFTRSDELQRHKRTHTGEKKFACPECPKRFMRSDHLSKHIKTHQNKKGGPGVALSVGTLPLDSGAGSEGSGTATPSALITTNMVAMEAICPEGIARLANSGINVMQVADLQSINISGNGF
# X-box-binding protein 1 (Homo sapiens), sequence (P17861 whole entry, looked up): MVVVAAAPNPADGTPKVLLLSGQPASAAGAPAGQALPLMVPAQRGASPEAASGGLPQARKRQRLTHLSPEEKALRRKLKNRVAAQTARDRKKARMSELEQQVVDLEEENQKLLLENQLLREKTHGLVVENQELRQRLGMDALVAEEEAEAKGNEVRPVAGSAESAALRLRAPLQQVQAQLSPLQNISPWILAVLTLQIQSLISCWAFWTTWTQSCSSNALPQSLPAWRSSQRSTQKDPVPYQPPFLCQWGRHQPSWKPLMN
# Signal transducer and activator of transcription 3 (Homo sapiens), sequence (P40763 whole entry, looked up, the tested form may be a part): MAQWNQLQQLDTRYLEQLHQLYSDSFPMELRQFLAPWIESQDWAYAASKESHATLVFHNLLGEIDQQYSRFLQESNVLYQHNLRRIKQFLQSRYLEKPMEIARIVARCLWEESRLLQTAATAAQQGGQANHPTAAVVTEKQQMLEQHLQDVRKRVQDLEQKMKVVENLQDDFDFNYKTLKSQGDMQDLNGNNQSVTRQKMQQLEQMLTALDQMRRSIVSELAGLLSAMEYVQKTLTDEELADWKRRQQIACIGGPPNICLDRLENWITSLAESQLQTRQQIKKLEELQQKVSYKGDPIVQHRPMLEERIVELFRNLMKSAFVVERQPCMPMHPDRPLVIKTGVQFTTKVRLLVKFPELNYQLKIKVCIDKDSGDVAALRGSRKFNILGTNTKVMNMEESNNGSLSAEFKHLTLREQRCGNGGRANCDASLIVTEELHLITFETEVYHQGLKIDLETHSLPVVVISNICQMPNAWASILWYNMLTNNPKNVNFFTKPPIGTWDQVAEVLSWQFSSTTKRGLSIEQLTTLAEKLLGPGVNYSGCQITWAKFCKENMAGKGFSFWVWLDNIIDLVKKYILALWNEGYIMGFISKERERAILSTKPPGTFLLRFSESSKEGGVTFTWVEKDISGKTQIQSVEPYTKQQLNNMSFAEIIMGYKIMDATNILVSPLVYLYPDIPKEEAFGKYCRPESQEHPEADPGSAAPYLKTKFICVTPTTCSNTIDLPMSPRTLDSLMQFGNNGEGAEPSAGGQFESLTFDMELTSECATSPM
# Estrogen receptor (Homo sapiens), sequence (P03372 whole entry, looked up, the tested form may be a part): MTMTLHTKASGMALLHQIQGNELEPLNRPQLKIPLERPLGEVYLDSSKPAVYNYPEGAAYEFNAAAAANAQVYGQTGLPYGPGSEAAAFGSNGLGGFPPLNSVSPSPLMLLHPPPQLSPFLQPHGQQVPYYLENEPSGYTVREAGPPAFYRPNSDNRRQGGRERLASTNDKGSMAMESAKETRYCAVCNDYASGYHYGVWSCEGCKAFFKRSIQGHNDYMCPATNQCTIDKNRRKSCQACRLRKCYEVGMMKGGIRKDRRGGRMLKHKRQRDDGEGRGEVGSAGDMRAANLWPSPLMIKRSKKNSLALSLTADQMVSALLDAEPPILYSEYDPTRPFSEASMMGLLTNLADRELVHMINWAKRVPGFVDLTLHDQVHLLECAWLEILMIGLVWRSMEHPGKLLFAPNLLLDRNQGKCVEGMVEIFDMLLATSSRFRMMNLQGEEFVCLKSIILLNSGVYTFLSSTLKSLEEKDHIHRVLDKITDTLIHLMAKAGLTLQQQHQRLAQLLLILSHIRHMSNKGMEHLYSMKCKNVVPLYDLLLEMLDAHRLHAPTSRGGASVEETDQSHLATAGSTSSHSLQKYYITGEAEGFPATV
# Nuclear receptor subfamily 1 group I member 3 (Homo sapiens), sequence (Q14994 whole entry, looked up, the tested form may be a part): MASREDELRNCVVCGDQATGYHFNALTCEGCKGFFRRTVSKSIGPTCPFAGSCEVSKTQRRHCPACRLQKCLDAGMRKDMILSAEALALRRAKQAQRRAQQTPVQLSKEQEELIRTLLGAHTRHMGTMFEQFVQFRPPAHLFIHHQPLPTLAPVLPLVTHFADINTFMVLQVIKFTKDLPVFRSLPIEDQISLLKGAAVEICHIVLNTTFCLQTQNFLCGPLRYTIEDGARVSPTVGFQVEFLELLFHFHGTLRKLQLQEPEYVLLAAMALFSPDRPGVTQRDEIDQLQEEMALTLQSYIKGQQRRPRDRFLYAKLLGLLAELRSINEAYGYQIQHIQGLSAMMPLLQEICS
# Steroid hormone receptor ERR1 (Homo sapiens), sequence (P11474 whole entry, looked up, the tested form may be a part): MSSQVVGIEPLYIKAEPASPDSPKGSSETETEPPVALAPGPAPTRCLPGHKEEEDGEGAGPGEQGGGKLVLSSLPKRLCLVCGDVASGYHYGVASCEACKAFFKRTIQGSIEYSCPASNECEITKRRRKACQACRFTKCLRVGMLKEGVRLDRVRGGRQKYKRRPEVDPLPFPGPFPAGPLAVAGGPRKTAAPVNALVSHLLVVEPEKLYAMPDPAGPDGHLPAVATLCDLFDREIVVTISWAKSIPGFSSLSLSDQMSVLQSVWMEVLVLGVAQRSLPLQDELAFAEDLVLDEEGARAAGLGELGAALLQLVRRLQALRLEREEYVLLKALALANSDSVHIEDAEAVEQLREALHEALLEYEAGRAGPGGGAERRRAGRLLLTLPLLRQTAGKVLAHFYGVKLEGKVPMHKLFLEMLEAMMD
# Paired box protein Pax-6 (Homo sapiens), sequence (P26367 whole entry, looked up): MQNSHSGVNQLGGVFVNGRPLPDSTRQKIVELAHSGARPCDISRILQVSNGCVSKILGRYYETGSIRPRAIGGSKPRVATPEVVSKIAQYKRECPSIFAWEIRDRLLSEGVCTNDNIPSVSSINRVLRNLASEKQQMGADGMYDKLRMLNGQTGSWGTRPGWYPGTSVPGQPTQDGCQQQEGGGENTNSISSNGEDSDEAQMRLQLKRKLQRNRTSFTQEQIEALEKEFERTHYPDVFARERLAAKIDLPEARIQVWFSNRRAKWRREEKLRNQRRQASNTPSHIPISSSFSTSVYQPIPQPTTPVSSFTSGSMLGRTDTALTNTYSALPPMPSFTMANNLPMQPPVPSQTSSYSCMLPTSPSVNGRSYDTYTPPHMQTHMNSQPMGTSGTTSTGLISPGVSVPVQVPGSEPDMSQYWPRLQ
compound,measurement,setting,value
CC(C)(c1ccc(O)cc1)c1ccc(O)cc1,outcome,[1],inactive
same,outcome,[2],inactive
same,AC50,[3],28.6 µM (active) and 38.9 µM (active) and 15 µM (active)
same,outcome,[3],inactive
same,outcome,[4],inactive
same,AC50,[5],60 µM (active)
same,outcome,[5],inactive
same,outcome,[6],inactive
same,AC50,[7],33.4 µM (active)
same,outcome,[7],inactive
same,AC50,[8],140 µM (active) [middle of 4 runs]
same,outcome,[8],inactive
same,outcome,[9],inactive
same,AC50,[10],162 µM (active)
same,outcome,[10],inactive
same,AC50,[11],43.6 µM (active)
same,outcome,[11],inactive
same,outcome,[12],inactive
same,outcome,[13],inactive
same,outcome,[14],inactive
same,outcome,[15],inactive
same,outcome,[16],inactive
CCN(Cc1c(F)cccc1Cl)c1c([N+](=O)[O-])cc(C(F)(F)F)cc1[N+](=O)[O-],AC50,[1],7.72 µM (active)
same,AC50,[2],1.26 µM (active)
same,outcome,[3],inactive
same,outcome,[17],inactive
same,outcome,[4],inactive
same,outcome,[5],inactive
same,outcome,[6],inactive
same,outcome,[7],inactive
same,outcome,[8],inactive
same,outcome,[9],inactive
same,outcome,[10],inactive
same,outcome,[11],inactive
same,AC50,[18],1.87 µM (active)
same,outcome,[12],inactive
same,AC50,[19],3.08 µM (active)
same,outcome,[13],inactive
same,outcome,[14],inactive
same,outcome,[15],inactive
same,outcome,[16],inactive
CN(C)C(=O)Nc1ccc(Cl)c(Cl)c1,outcome,[1],inactive
same,outcome,[20],inactive
same,AC50,[2],11.4 µM (active) and 25.4 µM (active)
same,AC50,[3],37 µM (active)
same,outcome,[3],inactive
same,outcome,[4],inactive
same,AC50,[5],180 µM (active)
same,outcome,[5],inactive
same,outcome,[6],inactive
same,outcome,[7],inactive
same,outcome,[8],inactive
same,outcome,[9],inactive
same,outcome,[10],inactive
same,outcome,[11],inactive
same,outcome,[12],inactive
same,outcome,[19],inactive
same,outcome,[13],inactive
same,outcome,[14],inactive
same,outcome,[15],inactive
CCNc1nc(N)nc(Cl)n1,outcome,[1],inactive
same,outcome,[20],inactive
same,outcome,[2],inactive
same,outcome,[4],inactive
same,outcome,[5],inactive
same,outcome,[6],inactive
same,outcome,[7],inactive
same,outcome,[8],inactive
same,outcome,[9],inactive
same,outcome,[10],inactive
same,outcome,[11],inactive
same,outcome,[18],inactive
same,outcome,[12],inactive
same,outcome,[13],inactive
same,outcome,[14],inactive
CCCN(CCC)c1c([N+](=O)[O-])cc(C(F)(F)F)c(N)c1[N+](=O)[O-],AC50,[1],29.7 µM (active)
same,AC50,[2],1.29 µM (active)
same,outcome,[3],inactive
same,outcome,[17],inactive
same,outcome,[4],inactive
same,AC50,[5],28.9 µM (active)
same,outcome,[6],inactive
same,outcome,[7],inactive
same,outcome,[8],inactive
same,outcome,[9],inactive
same,outcome,[10],inactive
same,outcome,[11],inactive
same,AC50,[18],3.57 µM (active)
same,outcome,[12],inactive
same,AC50,[19],5.67 µM (active)
same,outcome,[13],inactive
same,outcome,[14],inactive
COC(=O)c1ccc(I)cc1S(=O)(=O)NC(=O)Nc1nc(C)nc(OC)n1,outcome,[1],inactive
same,outcome,[20],inactive
same,AC50,[2],50 µM (active)
same,outcome,[4],inactive
same,outcome,[5],inactive
same,outcome,[6],inactive
same,outcome,[7],inactive
same,outcome,[8],inactive
same,outcome,[9],inactive
same,outcome,[10],inactive
same,outcome,[11],inactive
same,outcome,[18],inactive
same,outcome,[14],inactive
